# Screens: PubChem, National Center for Advancing Translational Sciences (NCATS)
# JMJD2A Tudor inh = qHTS Assay for Inhibitors of JMJD2A-Tudor Domain | AID 504339, 2011 | hit rate 4.4% among 390,000 | Potency, µM (titrated, usually from 114 µM), for inactives: at the top dose activity change, negative = inhibition, hits mostly inhibitors | AlphaScreen JMJD2A-Tudor / H3K4me3 peptide binding; further: on the % scale 0 is the no-effect control and ±100 the full control effect; nearly all actives have a fitted effect of over 50% in size
# BAZ2B inh = qHTS Assay for Inhibitors of BAZ2B. Potency, µM (series often up to 114 µM), for inactives: top-dose activity change, negative = inhibition, usual class: inhibitors. hit rate 4.4% among 360,000. AlphaScreen BAZ2B-H3K14Ac peptide displacement; further: on the % scale 0 is the no-effect control and ±100 the full control effect; nearly all actives have a fitted effect of over 60% in size
#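 BAZ2B (50 nM) with biotin-H3(5-23)K14Ac peptide (50 nM) in PBS pH 7.4, 0.01% Tween-20, preformed 30 min, then compound 30 min at room temperature; top concentration 110uM. AlphaScreen streptavidin donor/nickel chelate acceptor beads (10 ug/mL final), 20 min dark, signal read.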
# GLS inhibitor = qHTS for Inhibitors of Glutaminase (GLS); Glutaminase kidney isoform, mitochondrial (Homo sapiens), O94925; GLS enzymatic activity, qHTS titration; Potency, µM (titrated, usually from 45.5 µM), for inactives: top-dose activity change, negative = inhibition, actives largely listed as inhibitors; hit rate 0.21% among 410,000; further: on the % scale 0 is the no-effect control and ±100 the full control effect
#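 Enzyme dispensed in phosphate buffer (45 mM, pH 8.2, 0.02% Tween-20), compounds pinned in, then 1 mM L-glutamine solution and the glutamate oxidase–HRP–Amplex Red mix added; fluorescence read immediately and again after 30 min at room temperature.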
# G9a block = qHTS Assay for Inhibitors of Histone Lysine Methyltransferase G9a. Histone-lysine N-methyltransferase EHMT2 (Homo sapiens), Q96KQ7. G9a H3K9 monomethylation, AlphaScreen, 2 h. Potency, µM (series often up to 102 µM), for the others: top-dose activity, negative = inhibition, actives largely listed as inhibitors. hit rate 8.8% among 350,000. AID 504332, 2011; further: on the % scale 0 is the no-effect control and ±100 the full control effect; nearly all actives have a fitted effect of over 75% in size
# Target sequence (Q96KQ7 913-1193 limits assumed): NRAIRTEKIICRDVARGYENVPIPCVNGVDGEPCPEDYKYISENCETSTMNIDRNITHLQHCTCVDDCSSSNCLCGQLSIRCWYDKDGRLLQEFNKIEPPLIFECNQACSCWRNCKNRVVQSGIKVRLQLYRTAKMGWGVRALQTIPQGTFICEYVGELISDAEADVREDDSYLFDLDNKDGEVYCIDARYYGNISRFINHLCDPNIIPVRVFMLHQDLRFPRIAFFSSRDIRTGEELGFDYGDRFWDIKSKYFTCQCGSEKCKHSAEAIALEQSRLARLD
#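 Compounds were preincubated with 20 nM G9a for 15 min, after which biotinylated H3K9 peptide (500 nM) and SAM (20 uM) started a 2 h room-temperature reaction. Monomethylated product was quantified by antibody-based AlphaScreen chemiluminescence.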
# HP1b binding inh = HTS for Inhibitors of HP1-beta Chromodomain Interactions with Methylated Histone Tails. Potency, µM (highest dose often 114 µM), without a hit: at the top dose activity change, negative = inhibition, usual class: inhibitors. AlphaScreen HP1-beta / biotin-H3K9me3 peptide binding. hit rate 0.56% among 390,000. Chromobox protein homolog 1 (Homo sapiens), P83916; further: nearly all actives have a fitted effect of over 70% in size
# Target sequence (P83916 whole entry, looked up): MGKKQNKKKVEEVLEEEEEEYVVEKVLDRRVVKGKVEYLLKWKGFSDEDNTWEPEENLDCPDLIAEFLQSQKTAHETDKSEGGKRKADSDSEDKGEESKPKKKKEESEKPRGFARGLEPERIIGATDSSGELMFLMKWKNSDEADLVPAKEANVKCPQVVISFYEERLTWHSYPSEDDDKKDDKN
#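 AlphaScreen: HP1-beta (50 nM) preformed 30 min with biotin-H3(1-18)K9me3 peptide (50 nM) in PBS pH 7.4, 0.01% Tween-20. Compound added for 30 min at RT, then streptavidin donor/nickel chelate acceptor beads (10 ug/mL) for 30 min.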
# Active calls of the source: *; ? = inconclusive; nt = not tested or not shown; [ ] = remark or other dose. In the library only some 10% were active in any assay of this set; here they are far more common. The call rests on the fitted dose curve; in most records, active means well fitted curve in the direction sought with a large enough effect; inconclusive means small, poorly fitted or top-dose-only effect, or another doubt; inactive means no such curve, though single readings can be large; an effect the other way counts as inactive or inconclusive. Potency means the concentration at half of the fitted maximal effect.
SMILES,JMJD2A Tudor inh,BAZ2B inh,GLS inhibitor,G9a block,HP1b binding inh
O=P(c1ccccc1)(c1ccccc1)c1nc(-c2ccc(Cl)cc2)oc1N1CCOCC1,?,45µM*,-17%,?,-30%
Cc1nc(NCCc2ccccc2)c2oc3ccccc3c2n1,-10%,?,-8%,79µM*,35%
OCC[C@@H]1C[C@H](O)[C@@H](O)[C@@]2(CCc3ccccc3O2)O1,-16%,-24%,6%,79µM*,56%
CCCSc1nc2c(c(=O)[nH]c(=O)n2C)n1Cc1ccc(C)cc1,-13%,8%,-5%,6%,25%
NC(=O)C1CCN(c2oc(-c3ccccc3)nc2S(=O)(=O)c2ccc(Br)cc2)CC1,32µM*,?,7%,nt,48%
COc1ccc(N2CCN(Cc3nc4c(c(=O)n(C)c(=O)n4C)n3Cc3cccc(C)c3)CC2)cc1,-22%,-11%,22%,?,14%
N#CCc1ccc(C(=O)c2ccccc2)s1,-22%,-25%,2%,-19%[59 µM],9%
COc1cccc(-c2nn3c(-c4ccco4)nnc3s2)c1,-19%,6%,nt,45µM*,25%
CCNc1nc(NCC)nc(C(=O)NN)n1,40µM*,2.8µM*,23%,8%[59 µM],57%
Cn1c(CCCNC(=O)c2ccco2)nc2ccccc21,-11%,nt,-4%,nt,19%[57 µM]
COc1ccccc1-n1cc(-c2ccccc2)c2c(=S)nc[nH]c21,-8%,-34%,1%,7%[59 µM],23%
COc1cc([N+](=O)[O-])ccc1NC(=S)Nc1cccc(C(=O)O)c1,-15%,-27%,13%,10µM*,-9%
CCn1c(SCc2nc3ccccc3s2)nnc1-c1cccs1,-13%,8%,2%,2%[12.7 µM],26%
O=C(Oc1nsnc1N1CCOCC1)N(c1ccccc1)c1ccccc1,-20%,-35%,0%,8%[2.33 µM],35%
CCOCCOC(=O)c1[nH]c2c(c1C)C(=O)CC(c1ccc(OC)c(OC)c1)C2 (stereo not given),-17%,-21%,0%,9%,-17%
CC(C)(C)NC(=O)COc1ccc(CNCc2ccccn2)cc1,56µM*,50µM*,-6%,nt,14%
Cc1nn(C(C)C(=O)NCCCN(Cc2ccccc2)C(C)C)c(=O)c2c1sc1ccccc12 (stereo not given),23%,-9%,16%,-13%,60%
Cc1ccc2c(c1)c1c(n2CC(O)CN2CCC(C)CC2)CCCC1 (stereo not given),40µM*,?,2%,?,-25%[57 µM]
CCCCNCCCOc1cc(Cl)ccc1Cl,-18%,-15%,15%,-34%[59 µM],14%
CCOC(=O)c1c(-c2ccccc2)csc1NC(=O)c1cc(-c2cccc(Cl)c2)on1,-14%,7%,2%,8.9µM*,-21%
CC(=O)NC(Cc1c[nH]c2ccccc12)C(=O)NCc1ccco1 (stereo not given),-17%,2%,-18%,9%,23%
c1ccc(Cc2nnc3sc(-c4ccncc4)nn23)cc1,-12%,-3%,-14%,3.5µM*,-26%
CCOC(=O)c1c(NC(=O)c2ccc(C)c(C)c2)sc2c1CCCCC2,15%,9%,-7%,16%[59 µM],49%
Cc1ccccc1N(CC(=O)N/N=C/c1ccc(N(C)C)cc1)C(=O)c1ccccc1,20µM*,56µM*,36%,?,?
Cc1sc2ccccc2[n+]1CC(=O)O,?,-10%,-1%,?,52%
CC(/C=C/c1ccco1)=N\NC(=O)c1cccnc1,-24%,-7%,-17%,50µM*,10%
O=C(ONC1=NCCCCC1)c1cccc([N+](=O)[O-])c1,-5%,3%,22µM*,4%,0%
Fc1cccc(Cc2c(-c3ccccc3)nc3ccc(Br)cn23)c1,nt,nt,12%,nt,nt
O=C1CCC(=O)N1c1cccc(OS(=O)(=O)c2ccccc2)c1,-10%,0%,6%,1%[59 µM],0%
CCCCCc1cc(=O)oc2c(C(CCN(CC)CC)c3ccc(N(C)C)cc3)c(OC)cc(OC)c12 (stereo not given),28µM*,14µM*,18%,?,?
